Source: PubChem BioAssay (Tox21)
Records with an inconclusive call do not appear. Where a call stands in place of a potency, no number is given. A number with no mark means an inactive call. Activity calls are given as the source filed them. Unless noted, the call rests on the fitted dose curve; in most records, active means well fitted curve in the direction sought with a large enough effect in the repeat runs; inconclusive means weak or mixed curves; inactive means no such curve, though single readings can be large; an effect the other way counts as inactive or inconclusive.

Experiments:
[1] = qHTS assay to identify small molecule agonists of the vitamin D receptor (VDR) signaling pathway - cell viability counter screen (AID 743224); further: nearly all actives have a fitted effect of over 50% in size; further: potency means the concentration at half of the fitted maximal effect
Summary of the method: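 Plated VDR-bla cells (4 h, 37C) received compound, incubated 16 h, then LiveBLAzer substrate 2 h RT; CellTiter-Glo added afterwards, luminescence read at 30 min.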

[2] = qHTS assay to identify small molecule antagonists of the vitamin D receptor (VDR) signaling pathway - cell viability counter screen (AID 743225); further: nearly all actives have a fitted effect of over 50% in size; further: potency means the concentration at half of the fitted maximal effect
Summary of the method: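 In this counter screen, VDR-bla HEK 293T cells receive test compound plus 3 nM final calcitriol for 16 h at 37C. Room-temperature steps of 2 h with the beta-lactamase substrate, then 30 min with CellTiter-Glo, precede the luminescence read.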

[3] = qHTS assay to identify small molecule agonists of the NFkB signaling pathway - cell viability counter screen (AID 1159515; calls by dose curve; further: series mostly up to about 61 µM; nearly all actives have a fitted effect of over 55% in size)
Summary of the method: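 Using the same wells as the NFkB reporter read, ME-180 NFkB-bla cells given compounds for 5 hr were assessed for viability via CellTiter-Glo, with luminescence taken after a 30 min room-temperature incubation.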

[4] = qHTS assay to identify small molecule agonists of the endoplasmic reticulum stress response signaling pathway (AID 1159516; active means well fitted activation curve with a large enough effect in the signal ratio in the repeat runs, not every such curve was filed as active; the % refers to the signal ratio; further: potency means the concentration at half of the fitted maximal effect)
Summary of the method: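 An ESRE-bla HeLa cell assay: compounds were pin-transferred from DMSO onto overnight-plated cells and left 5 hr at 37 C. Substrate was then loaded for 2 hr at room temperature before reading fluorescence at 460 nm and 530 nm.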

[5] = qHTS assay to identify small molecule agonists of the endoplasmic reticulum stress response signaling pathway - cell viability counter screen (AID 1159517; calls by dose curve;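 further: HeLa cells carrying an ER stress response element beta-lactamase reporter; series mostly up to about 61 µM; nearly all actives have a fitted effect of over 50% in size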)
Summary of the method: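 Luminescence readout: CellTiter-Glo, 30 min RT, same wells as the ESRE-bla reporter read. HeLa ESRE-bla, 1,500 cells/well, o/n 37 C; cpd 5 hr 37 C/5% CO2.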

[6] = qHTS assay to identify small molecule antagonists of the retinoid-related orphan receptor gamma (ROR-gamma) signaling pathway - cell viability counter screen (AID 1159520); further: nearly all actives have a fitted effect of over 50% in size
Summary of the method: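 Tet-on ROR gamma CHO cells (1,000/well) were plated 4 hr, given compounds in DMSO for 2 hr at 37 C, then induced with 1 uM final doxycycline for 16 hr. Viability was read as ATP by CellTiter-Glo luminescence after 30 min.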

[7] = molecular target: Nuclear receptor ROR-gamma (Homo sapiens) (UniProt P51449); test: qHTS assay to identify small molecule antagonists of the retinoid-related orphan receptor gamma (ROR-gamma) signaling pathway (AID 1159521; further: nearly all actives have a fitted effect of over 50% in size; further: potency means the concentration at half of the fitted maximal effect;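 on activity change, negative = inhibition: CHO cells with doxycycline inducible ROR-gamma driving an RORE luciferase reporter; top concentration of the series differs between compounds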)
Summary of the method: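 Screening format: cell-based luciferase reporter in CHO cells with doxycycline-inducible RORγ. Compound pre-exposure lasts 2 h, doxycycline is 1 uM final, induction runs 16 h at 37 C, and ONE-Glo luminescence is read.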

[8] = qHTS assay to identify small molecule agonists of the AP-1 signaling pathway - cell viability counter screen (AID 1159525; calls by dose curve; further: nearly all actives have a fitted effect of over 55% in size)
Summary of the method: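 ME-180 AP-1-bla, 2500 cells/well, Opti-MEM + 0.5% dialyzed FBS; overnight 37 °C; cpd 15-pt titration, 5 h 37 °C; CellTiter-Glo 30 min RT; luminescence read; normalised to TOAB and DMSO controls.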

[9] = molecular target: Retinoic acid receptor RXR-alpha (Homo sapiens) (UniProt P19793); test: qHTS assay to identify small molecule agonists of the RXR signaling pathway (AID 1159527; calls by dose curve; further: nearly all actives have a fitted effect of over 35% in size; further: potency means the concentration at half of the fitted maximal effect)
Summary of the method: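 Fluorescence ratio readout (460 vs 530 nm) from GeneBLAzer RXR-alpha HEK 293T cells after 16 hr compound treatment; cells seeded 5 hr beforehand in low-serum, charcoal-stripped medium.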

Sequence of Retinoic acid receptor RXR-alpha (Homo sapiens) (P19793 whole entry, looked up): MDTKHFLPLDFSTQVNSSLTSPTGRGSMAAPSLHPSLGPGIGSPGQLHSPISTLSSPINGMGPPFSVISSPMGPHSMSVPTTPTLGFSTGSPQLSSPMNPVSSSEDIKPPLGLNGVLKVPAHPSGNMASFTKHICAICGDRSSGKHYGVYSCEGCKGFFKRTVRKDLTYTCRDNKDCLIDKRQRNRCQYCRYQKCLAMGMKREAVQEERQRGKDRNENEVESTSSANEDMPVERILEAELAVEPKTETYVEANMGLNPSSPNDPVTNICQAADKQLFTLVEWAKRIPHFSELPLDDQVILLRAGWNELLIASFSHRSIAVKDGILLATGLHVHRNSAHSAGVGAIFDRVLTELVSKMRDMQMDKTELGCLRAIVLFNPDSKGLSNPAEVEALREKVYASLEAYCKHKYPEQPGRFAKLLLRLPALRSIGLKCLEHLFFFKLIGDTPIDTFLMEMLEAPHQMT

Row | Structure (SMILES) | Potency [1] | Potency [2] | Potency [3] | Potency [4] | outcome [5] | Potency [6] | Potency [7] | Potency [8] | Potency [9] | activity, negative = cytotoxicity [6] | activity change, negative = inhibition [7] | viability change, negative = cytotoxic [8] | activation [9]
1 | Cc1cc(CC(=O)O)c(C)n1-c1ccc(Cl)cc1 | inactive | inactive | inactive | inactive | inactive | inactive | inactive | inactive |  |  |  |  | 
2 | ClC(Cl)(Cl)c1ccc(C(Cl)(Cl)Cl)cc1 | inactive |  | inactive | inactive | inactive | inactive | inactive | inactive |  |  |  |  | 
3 | CCCCCCCCCO | inactive |  | inactive | inactive | inactive | inactive | inactive | inactive |  |  |  |  | 
4 | O=C(O)[C@@H]1[C@H]2C[C@H]3c4[nH]c5ccccc5c4CCN3C[C@@H]2CC[C@@H]1O | inactive |  | inactive | inactive | inactive | inactive | inactive | inactive | inactive |  |  |  | 
5 | Oc1ccc(Cc2ccccc2)cc1 | inactive |  | inactive | inactive | inactive | inactive | inactive | inactive | inactive |  |  |  | 
6 | CCc1nn(C2CCCCC2)c2cc(C3(C#N)CCC(C(=O)O)CC3)ccc12 (stereo not drawn) | inactive | inactive | inactive | 1.55 µM (active) | inactive | inactive | 27.3 µM (active) | inactive | inactive |  |  |  | 
7 | O=C(O)Cn1c(C(=O)Nc2nc(-c3ccccc3Cl)cs2)cc2ccccc21 | inactive | inactive | inactive | inactive | inactive | inactive | inactive | inactive |  |  |  |  | 
8 | CCCCc1cc2ccccc2c(OCCN(C)C)n1 | inactive |  | inactive | inactive | inactive | inactive | inactive | inactive | inactive |  |  |  | 
9 | CCCCCCCCCCCCCCCBr | inactive | inactive | inactive | inactive | inactive | inactive | inactive | inactive | inactive |  |  |  | 
10 | CC(C)c1ccccc1C(C)C | inactive | inactive | inactive | inactive | inactive | inactive | inactive | inactive | inactive |  |  |  | 
11 | CN1CCN(C2=Nc3ccccc3Sc3ccc(Cl)cc32)CC1 | inactive | inactive | inactive | inactive | inactive | inactive | inactive | inactive | inactive |  |  |  | 
12 | CCCCCC/C=C/C=O | inactive | inactive | inactive | inactive | inactive | inactive | inactive | inactive | inactive |  |  |  | 
13 | C=CC(C)(CCC=C(C)C)OC(=O)c1ccccc1 (stereo not drawn) | inactive |  | inactive | inactive | inactive | inactive | inactive | inactive |  |  |  |  | 
14 | NCCCN(CCO)CCO | inactive | inactive | inactive | inactive | inactive | inactive | inactive | inactive | inactive |  |  |  | 
15 | N#CCc1cccc(C(F)(F)F)c1 | inactive | inactive | inactive | inactive | inactive | inactive | inactive | inactive |  |  |  |  | 
16 | CC(Cc1cccc(C(F)(F)F)c1)NCCOC(=O)c1ccccc1 (stereo not drawn) | 23.7 µM (active) | 16.9 µM (active) | inactive | inactive | inactive | inactive | inactive | inactive |  |  |  |  | 
17 | O=C(O)C1CCC(C(=O)O)CC1 (stereo not drawn) | inactive | inactive | inactive | inactive | inactive | inactive | inactive | inactive | 5.48 µM (active) |  |  |  | 
18 | CCCCCCCC/C=C\CCCCCCCC(N)=O | inactive | inactive | inactive | inactive | inactive | inactive | inactive | inactive | inactive |  |  |  | 
19 | CC1(C)CCC(C)(C)c2cc(NC(=O)c3ccc(C(=O)O)cc3)ccc21 | inactive | inactive | inactive | inactive | inactive | inactive | 26.6 µM (active) | inactive |  |  |  |  | 
20 | O=C(C(=O)c1ccc(Br)cc1)c1ccc(Br)cc1 | inactive |  | inactive | inactive | inactive |  |  |  |  | -5.42% [at 19 µM] | 2.45% [at 19 µM] | 10.5% [at 15.8 µM] | -4.31% [at 15.8 µM]
21 | O=C(/C=C/c1ccc(O)c(O)c1)O[C@@H]1C[C@](O)(C(=O)O)C[C@@H](O)[C@H]1O | inactive | inactive | inactive | inactive | inactive | inactive | inactive | inactive | inactive |  |  |  | 
22 | CN1CCC(=C2c3ccccc3C=Cc3ccccc32)CC1 | inactive | inactive | inactive | inactive | inactive | inactive | inactive | inactive | inactive |  |  |  | 
23 | Oc1ccc(O)c2c(O)cccc12 | inactive | inactive | inactive | inactive | inactive | inactive | inactive | inactive | inactive |  |  |  | 
24 | CCN(CC)CCNC(C(=O)OCCC(C)C)c1ccccc1 (stereo not drawn) | inactive | inactive | inactive | inactive | inactive | inactive | inactive | inactive | inactive |  |  |  | 
25 | CC(=O)[C@@]1(O)CC[C@H]2[C@@H]3C[C@H](C)C4=CC(=O)CC[C@]4(C)[C@H]3CC[C@@]21C | inactive | inactive | inactive | inactive | inactive | inactive | inactive | inactive | inactive |  |  |  | 
26 | CCCCOc1cc(C(=O)OCCN(CC)CC)ccc1N | inactive |  | inactive | inactive | inactive | inactive | inactive | inactive | inactive |  |  |  | 
